Bioassay records deposited in PubChem BioAssay by National Center for Advancing Translational Sciences (NCATS).
An excerpt weighted towards active compounds, which were near 11% of everything screened.
AMA1-RON2 inh: disrupts binding of P. falciparum AMA1 to RON2. AlphaScreen AMA1-biotinylated RON2 peptide binding. Potency, µM (series often up to 58.2 µM), without a hit: at the highest dose activity change, negative = inhibition, hits mostly inhibitors. 0.2% of 360,000 active. AID 720542;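 also: 0% = vehicle wells and -100% = peptide control; nearly all actives have a fitted effect of over 45% in size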
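AMA1 (3D7) with his tag at 25 nM final met compounds first, then biotinylated RON2 peptide at 25 nM; detection used donor plus acceptor beads, 10 µg/mL apiece, read by AlphaScreen after 30 min at room temperature.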
Pf growth 48h: P. falciparum growth inhibition at 48 hours (one generation); P. falciparum luciferase growth in erythrocytes, 48 h; Potency, µM (highest dose often 28.7 µM), inactives show at the highest dose activity change, negative = inhibition, actives largely listed as inhibitors; 5.9% of 310,000 active
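Erythrocytes infected with P. falciparum carrying an integrated firefly luciferase reporter (2% hematocrit, 0.1% parasitemia final) were exposed to compounds in RPMI 1640 with 0.5% Albumax at 37 C, 5% CO2. Growth inhibition was scored as reduced luminescence.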
Pf growth 96h: P. falciparum growth inhibition at 96 hours | P. falciparum luciferase reporter growth, 96 h | Potency, µM (doses to about 28.7 µM), for inactives: at the highest dose activity change, negative = inhibition, usual class: inhibitors | 6.9% of 320,000 active
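Delayed-death screen, second-generation endpoint: infected erythrocytes, 2% hematocrit, 0.05% parasitemia final; 96 hours at 37 C, 5% CO2; luciferase detection reagent; luminescence decrease equals reduced growth.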
HCV inh: blocks hepatitis C virus; Huh7.5.1 HCVcc-Cre infection, luciferase reporter, 44 h; Potency, µM (titrated, usually from 41.8 µM), without a hit: at the highest dose activity change, negative = inhibition, hits mostly inhibitors; 3.4% of 340,000 active
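Seed cells (1,000/well) for 4 h; treat with compound and infect with HCVcc-Cre, moi about 0.5. Incubate 44 h, then detect luciferase activity.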
* hit, by the source's call; i = inactive; u = inconclusive; x = no result given; [ ] = another dose, or the depositor's remark. Calls follow the shape of the dose curve; as a rule, active = well fitted curve in the direction sought with a large enough effect; inconclusive = small, poorly fitted or top-dose-only effect, or another doubt; inactive = no such curve, though single readings can be large; an effect the other way counts as inactive or inconclusive. Unless noted, % is scaled to controls: 0 for no effect and ±100 for the full control effect; potency is read from the fitted curve at half-maximal effect.

SMILES | AMA1-RON2 inh | Pf growth 48h | Pf growth 96h | HCV inh
CCc1c(C2(O)CCCCC2)[nH]c2c(C(=O)OC)cc(Cl)cc12 | 12% | 10% | 1% | u
CCCCCCCCN1C(=O)[C@H](CC(=O)N2CCN(C(=O)C3CC3)CC2)C[C@@]2(C(=O)OC)CC(C)(C)CC=C12 | -5% | x | x | x
COc1cc2c(cc1OC)CN(C(=O)c1cccs1)CC2 | -2% | 0.66µM* | -22% | -11%
Cc1ccc(NS(=O)(=O)c2cc3c4c(c2)CC(=O)N4CCC3)cc1C | -1% | 10µM* | -15% | u
O=C(CN1CCN(c2ccccn2)CC1)N1c2ccccc2Sc2ccc(C(F)(F)F)cc21 | u | 4.7µM* | x | u
COc1cc2c(cc1OC)C(c1cc3cc(C)ccc3[nH]c1=O)N(C(=O)c1ccco1)CC2 (centres undefined) | -8% | u | -5% | 7%
COC(=O)[C@@]1(Cc2ccc(OC)cc2)[C@H]2c3cc(C(=O)N4CCCC4)n(CCc4ccc(OC)c(Br)c4)c3C[C@H]2CN1C(=O)c1ccccc1 | -2% | x | x | x
CCCC1=Nc2cc(C(=O)N3CCC(C(=O)OCC)CC3)ccc2Sc2ccccc21 | -20% | 8.3µM* | 9.3µM* | u
CNC(=S)N(Cc1cccs1)Cc1cc2cc(OC)ccc2[nH]c1=O | -8% | u | 7.4µM* | -5%
Oc1ccc(Cl)cc1CNCc1ccc(F)c(F)c1 | 55% | 3.3µM* | 5.2µM* | 7%
COc1ccc(N=Nc2nc3cc(Br)c(Br)cc3n2C)c(OC)c1 | u | 10µM* | u | u
CC(C)Oc1ccccc1NC(=O)CSc1nc2ccccc2c(=O)n1C | 0% | -27% | 6% | u
COc1cccc(C2(C)NC(=O)N(CC(=O)Nc3ccc(N4CCOCC4)cc3)C2=O)c1 (centres undefined) | -6% | x | x | -12%
O=C(Cc1ccc2c(c1)OCCO2)Nc1cc(C(F)(F)F)ccc1N1CCOCC1 | 1% | 15µM* | u | u
COc1ccc(/C=C/C(=O)OCC(=O)NC2CCCC2)c(OC)c1 | -10% | -18% | 23% | -6%
CCC(=O)Nc1cccc(NC(=S)NC(=O)c2ccccc2C)c1 | 1% | u | i | -20%
O=C(c1ccc(CS(=O)Cc2ccc(Cl)cc2)o1)N1CCN(c2ccccn2)CC1 (centres undefined) | 4% | -27% | 10µM* | -24%
CCC(=O)OCCCCCCOc1ccc(C(=O)O)cc1 | 8% | -9% | 30% | 2%
N#C/C(=C\c1ccccc1)C(=O)NNS(=O)(=O)c1ccc(Br)cc1 | 99% | x | x | 11%
NC(=O)COC(=O)c1cc(=O)[nH]c2ccccc12 | 26% | 14% | 10% | 10µM*
C#CCOc1ccc(/C=C2/C(=O)ON=C2C)cc1Br | -15% | 19% | 0% | 6%
CCc1csc(CCNC(=O)C2CCC(=O)N(CCc3cccc(F)c3)C2)n1 (centres undefined) | -20% | 4% | 1% | -4%
O=C(O)C1C2CCC(O2)C1C(=O)Nc1ccc(F)c(Cl)c1 (centres undefined) | -13% | 9% | 12µM* | 9%
O=C1NC[C@@H](CCCCN2C[C@H](Cc3ccc(O)cc3)N(CCc3ccccc3)C(=O)C2=O)N(CCc2ccc(O)cc2)C1=O | -3% | x | x | x
CCOC(=O)COc1ccc2c(C)c(CCN(CC)CC)c(=O)oc2c1Cl | x | -4% | u | x
SMILES | AMA1-RON2 inh | Pf growth 48h | Pf growth 96h | HCV inh
COc1cccc(NC(=O)CN(C)S(=O)(=O)c2ccc3c(c2)CCC(=O)N3)c1 | -4% | 17% | 7.4µM* | -8%
O=C(c1ccc(F)cc1)C1CCN(C(=O)Nc2ccccc2Cl)CC1 | -5% | -26% | 2.9µM* | -16%
CN(C)CCNC(=O)/C(=C/c1ccc(-c2ccc(Cl)cc2Cl)o1)NC(=O)c1ccccc1 | -1% | 12µM* | 116% | 10µM*
CCCc1cc(C(=O)Nc2ccc(C(=O)c3ccc(F)cc3)cc2)n(C)n1 | -7% | u | u | 10µM*
CSc1nc(C)c(C(=O)C[n+]2ccc(C)cc2)cc1C#N | -3% | u | u | u
CCOc1ccc(NC(=O)CNc2cccc(S(=O)(=O)N3CCCCCC3)c2)cc1OCC | -1% | x | x | 11µM*
CCOC(=O)C1=C(c2ccccc2)NC(SCC(=O)Nc2ccccc2C)=C(C#N)C1c1ccco1 (centres undefined) | 10% | 8.3µM* | 27% | u
COc1cccc(-c2nn(C)c3sc(C(=O)NCc4ccc5c(c4)OCO5)cc23)c1 | -14% | x | 28% | 14µM*
CCOC(=O)C1=C(Cn2cnc3ccccc32)NC(=O)NC1c1ccc(Cl)cc1 (centres undefined) | -2% | x | 5.9µM* | 0%
CC(=O)Nc1cc(-c2ccc(Cl)cc2)nn1-c1ccccc1 | -2% | 0% | 9.3µM* | -8%
CC(=O)c1cccc(N(C(=O)CNC(=O)c2ccco2)C(C(=O)NCc2ccco2)c2ccccc2)c1 (centres undefined) | -2% | -1% | u | u
O=C(COC(=O)CCNS(=O)(=O)c1ccc(Cl)cc1)Nc1ccccc1OC(F)F | 2% | 2% | 22% | 3%
N#Cc1ccc(CSc2nc(N)cc(N)n2)cc1 | 2% | -15% | -33% | 10%
COC(=O)CSc1nc(C(C)C)nc2ccccc12 | 12% | -1% | -2% | 5%
COc1ccc(N2CCN(C(=O)c3ccccc3N(C)S(=O)(=O)c3ccc(C)cc3)CC2)cc1 | u | u | 10µM* | x
N#Cc1nc(N2CCCC2)nc(N2CCCC2)n1 | 7% | -3% | -5% | 7.1µM*
N=c1n(CC(=O)c2ccc([N+](=O)[O-])cc2)c2ccccc2n1Cc1ccccc1 | 1% | 8.3µM* | u | u
CNCCC=C1c2ccccc2C=Cc2ccccc21 | -13% | x | x | u
O=C1C2C3C=CC(C2C(=O)N1C1CCCCC1)C1C2C(=O)N(C4CCCCC4)C(=O)C2C31 (centres undefined) | 22% | 19% | u | 11%
COc1ccc(CN2CCCC(N3CCN(c4ccc(OC)cc4)CC3)C2)cc1 (centres undefined) | 7% | -34% | -15% | -1%
CCOc1ccccc1C(=O)NCC(=O)N(C)Cc1ccccc1C | 0% | 10µM* | 13µM* | 5%
Cc1[nH]c2ccccc2c1C(=O)CSC(=S)N(C)C1CCCCC1 | -7% | u | -79% | -9%
O=C(CCc1nc2ccccc2[nH]1)NCc1ccc2c(c1)OCO2 | -3% | 8% | -14% | -15%[8.37 µM]
COCCCNC(=O)c1ccc(Cn2c(=O)c3ccccc3n(Cc3cc(C)ccc3C)c2=O)cc1 | u | 13µM* | x | u
Cc1ccc(S(=O)(=O)N[C@H](C(=O)NCC2CCC(C(=O)O)CC2)C(C)C)cc1 (some centres undefined) | 10% | 9% | -3% | 18%
CC(=O)c1c(C)[nH]c(C(=O)NCCN2CCC(C)CC2)c1C | 8% | -5% | 12µM* | -13%
CCOC(=O)C1=CCC(c2ccccc2Cl)N(S(=O)(=O)c2ccc(C)cc2)C1 (centres undefined) | -1% | x | x | x
